Compound activity as filed in PubChem.
TROY NFkB inh: inhibitors of TROY-dependent NF-kB signaling | Q293 LMP1-TROYcd NF-kB luciferase reporter, 4 h | inhibition, % at 10 µM | 0.98% of 360,000 active | AID 1347056;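 active = compounds whose plate-normalised and pattern-corrected inhibition of the luciferase reporter signal at the single screening dose is 50% or more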
EWS-Fli inh: blocks EWS/Fli oncoprotein-driven transcription | A673 NR0B1-luciferase reporter, viability-normalised | inhibition, % at 12.6 µM | 0.67% of 350,000 active;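 active = mean inhibition of at least 50% after viability correction, with every replicate also passing that limit; inconclusive = mean reaches 50% but only one of two replicates passes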;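 also: firefly luciferase signal divided by Alamar Blue viability fluorescence both relative to DMSO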
TWEAK Fn14 block: blocks TWEAK-Fn14 interaction in a reporter cell assay; TWEAK-stimulated Fn14 reporter cells, luciferase luminescence, 8 h; inhibition, % at 10 µM; 2% of 360,000 active; in the data active = inhibition above about 50%
LGR2 antag: inhibitors of bursicon-induced Drosophila LGR2 receptor cAMP signaling; inhibition, % at 9.99 µM; 0.35% of 380,000 active; AID 720647; HEK293 LGR2, CRE-luciferase, bursicon-stimulated, 4 h;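 active = drop in luminescence signal, shown as inhibition above about 50% in the replicate tests, limit read from the data, passing the limit was not always enough; inconclusive = probably only some replicates passing the limit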;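 also: agonist challenge used bursicon conditioned medium at about half maximal strength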
LMP1 NFkB inh: reduces LMP1-driven NF-kappaB luciferase signal | LMP1-induced NF-kappaB luciferase reporter cells, luminescence | inhibition, % at 12.5 µM | 0.69% of 350,000 active | AID 504558; in the data active = inhibition above about 41%; inconclusive = no clear call, values can overlap the other calls;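 also: 0% = neutral control wells and 100% = reference inhibitor control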
An asterisk follows results filed as active; ? = inconclusive; . = no result shown. Compounds with a hit are over-represented: about 2.5% of the library has one in this group of screens.

SMILES	TROY NFkB inh	EWS-Fli inh	TWEAK Fn14 block	LGR2 antag	LMP1 NFkB inh
CN1[C@@H]2c3ccc(C4=CCCCC4)c(=O)n3C[C@H]1[C@H](CO)[C@H]2C(=O)NCCc1ccccc1	.	10	.	-9	.
C[C@@H]1CN([C@@H](C)CO)C(=O)c2cc(N(C)C)ccc2O[C@@H]1CN(C)Cc1ccc(C(=O)Nc2ccccc2N)cc1	.	82*	.	.	.
N=C1C(c2nc(-c3ccc(F)cc3)cs2)=C(O)CN1Cc1ccc(Cl)cc1	3	.	106*	.	-18
CCCCN1/C(=C/c2ccc3ccccc3[n+]2CC)Sc2ccccc21	26	.	66*	.	52*
C=CCN1CCc2cc(O)c(O)cc2C(c2ccccc2)C1 (configuration not stated)	11	4	17	-18	77*
CC(=O)Nc1ccc(Br)c2ccccc12	2	2	5	.	-1
COc1ccc(S(=O)(=O)N(C)C[C@@H]2Oc3c(NS(=O)(=O)c4ccccc4)cccc3C(=O)N([C@H](C)CO)C[C@@H]2C)cc1	.	15	.	7	.
CO[C@H]1CN(C)C(=O)c2cc(NC(=O)Cc3ccccc3)ccc2OC[C@@H](C)N(CC2CC2)C[C@@H]1C	.	-3	.	-10	.
O=C(C[C@@H]1CC[C@@H]2[C@H](COC[C@@H](O)CN2Cc2ccc(Oc3ccccc3)cc2)O1)N1CCCCC1	.	9	.	5	.
C[C@@H]1CN([C@@H](C)CO)C(=O)c2cc(N(C)C)ccc2O[C@@H](C)CCCCO[C@H]1CN(C)C(=O)C1CCCCC1	.	5	.	12	.
COc1cccc(S(=O)(=O)Nc2ccc3c(c2)OC[C@@H](C)N(Cc2ccccc2F)C[C@@H](C)[C@H](OC)CN(C)C3=O)c1	.	8	.	0	.
CCOc1ccccc1-c1c2cc(O)c(=O)cc-2oc2cc(O)c(O)cc12	22	.	74*	.	9
CCc1ccccc1-n1c(SCC(=O)Nc2ccc3c(c2)OCCO3)nc2[nH]ncc2c1=O	80*	.	88*	8	21
CCOc1cc(-c2c(C#N)c(N)nc3c2CCc2ccccc2-3)ccc1O	14	.	75*	12	7
CC(=O)Oc1ccc(C(=O)Nc2cccnc2)cc1	31	2	-29	1	85*
N/C(=N\OC(=O)c1cccs1)c1ccc(Cl)cc1	-41	-115	-26	-22	.
COc1cccc(N2CCN(C(=O)CCCCCNc3nc(=S)[nH]c4ccccc34)CC2)c1	70*	0	53*	?	13
COc1cccc2c1C(=O)c1c(O)c3c(c(O)c1C2=O)C[C@](O)(C(C)=O)C[C@H]3O[C@@H]1C[C@@H](N)[C@@H](O)[C@@H](C)O1	77*	45	97*	1	91*
Cn1nnnc1SCC(=O)N1CCN(S(=O)(=O)c2ccc(Cl)cc2)CC1	6	-1	-6	16	1
COc1ccc(-c2nc(NC(=O)c3c(C)noc3C)sc2C)cc1	13	11	25	-8	23
FC(F)(F)c1nc(-c2cccs2)ncc1-c1nnnn1-c1ccc(Cl)cc1	66*	.	99*	.	25
COCC(=O)Nc1ccc2c(c1)[C@@H]1C[C@H](CC(=O)NCC(F)(F)F)O[C@H](CO)[C@@H]1O2	.	-6	.	0	.
Cc1nc(Nc2nc(CSc3nc4ccccc4[nH]3)cc(=O)[nH]2)nc2ccccc12	46	.	92*	82*	8
Cc1ccc(C2C3=C(CC(C)(C)CC3=O)NC3=C2C(=O)CC(C)(C)C3)o1	.	.	84*	.	-6
CCOc1cc(/C=N\NC(=O)c2ccc(NC(=O)C(C)(C)C)cc2)ccc1OC(=O)c1cccc(C)c1	53*	.	86*	.	26
SMILES	TROY NFkB inh	EWS-Fli inh	TWEAK Fn14 block	LGR2 antag	LMP1 NFkB inh
COc1cc(/C=C2/SC(=S)N(Cc3ccccc3)C2=O)ccc1OCC(=O)O	-12	15	-39	2	47*
Cc1cc([N+](=O)[O-])ccc1NC(=O)/C=C/c1cccs1	-56	.	-8	-35	-11
C[C@@H]1CCCCO[C@H](CN(C)C(=O)CCC(F)(F)F)[C@H](C)CN([C@@H](C)CO)C(=O)c2cc(NC(=O)NC3CCCCC3)ccc2O1	.	-9	.	-16	.
C=CCNC(=O)[C@H]1[C@@H]2C(=O)O[C@@H](c3ccccc3)[C@@H](c3ccccc3)N2[C@@H](c2ccccc2OCCO)[C@]12C(=O)Nc1ccc(C#CCC(C(=O)OC)C(=O)OC)cc12	.	54*	.	.	.
C/C=C/c1ccccc1[C@H]1[C@@H](CO)N(C(=O)Nc2ccc(OC)cc2)[C@H]1C#N	.	-9	.	4	.
COC(=O)c1c(O)ccc(Oc2ccccc2)c1C(=O)OC	14	.	16	7	47*
Cc1cc2nc(-c3ccc(SCc4ccc(C#N)cc4)nc3)[nH]c2cc1C	47	-25	58*	8	-3
O=C(COc1ccccc1[N+](=O)[O-])Nc1cccnc1	-21	-28	-28	-20	-13
O=[N+]([O-])c1ccc(NC(=S)NCCc2ccccc2)cc1	11	-23	1	-4	-2
COC(=O)c1ccc(/C=C(\C#N)C(=O)NC(C)c2ccccc2)cc1 (configuration not stated)	29	-16	57*	22	9
O=C(c1ccc(Br)cc1)C(CN1CCOCC1)c1ccccc1 (configuration not stated)	0	41	58*	16	-8
COc1ccc(CN(C)C[C@@H]2OCCCC[C@H](C)Oc3ccc(NC(=O)c4ccncc4)cc3C(=O)N([C@@H](C)CO)C[C@H]2C)cc1	.	-2	.	-12	.
N=NC(=O)c1ccccc1Nc1c(O)[nH]c2ccccc12	6	3	53*	5	2
O=S(=O)(Cc1ccccc1)N1CCCCN2[C@H](CO)[C@H](c3ccc(-c4ccccc4)cc3)[C@@H]2C1	.	-1	.	5	.
Fc1ccc(-c2nnc(NC3=NCCCCC3)o2)cc1	77*	.	99*	.	65*
O=C(Nc1ncc(Cc2cccc([N+](=O)[O-])c2)s1)c1ccco1	-36	-55	-25	-45	-17
CCC(=O)N[C@H]1CC[C@@H](CCn2cc(-c3cccc(OC)c3)nn2)O[C@@H]1CO	.	-11	.	17	.
